The nature of assay [1]: qHTS assay for small molecule agonists of the p53 signaling pathway (AID 651631; calls by dose curve; note: nearly all actives have a fitted effect of over 15% in size). The gist of the method: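 We treat p53RE-bla HCT-116 cells with compounds for 16 h at 37 °C, add LiveBLAzer B/G FRET substrate for 2 h at room temperature, and measure fluorescence intensity.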
On the technique in general: Quantitative high-throughput screening tests each substance at several concentrations.

The nature of assay [2]: qHTS assay for small molecules that induce genotoxicity in human embryonic kidney cells expressing luciferase-tagged ATAD5 (AID 651632). Note: nearly all actives have a fitted effect of over 15% in size. The gist of the method: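 Genotoxicity read-out via ATAD5-luciferase: HEK293T cells, 16 hr compound incubation at 37C, Amplite detection.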
Assay [3] in a line: qHTS assay for small molecule agonists of the p53 signaling pathway - cell viability (AID 651633; calls by dose curve;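 note: p53RE-bla HCT reporter cells with a stable beta-lactamase p53 reporter; series mostly up to about 83 µM; nearly all actives have a fitted effect of over 30% in size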). The gist of the method: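 p53RE-bla cells were treated with compound for 16 hours at 37 C. Cytotoxicity was then measured as CellTiter-Glo luminescence after 30 min at room temperature.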
Assay [4] in a line: qHTS assay for small molecules that induce genotoxicity in human embryonic kidney cells expressing luciferase-tagged ATAD5 - cell viability (AID 651634; calls by dose curve; note: nearly all actives have a fitted effect of over 25% in size). A digest of the protocol:
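Live-cell protease activity (CellTiter-Fluor, fluorescence) indicates viability. HEK293T cells with luciferase-tagged ATAD5; 15.5 hr compound treatment at 37C.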

Assay [5] is described as follows: qHTS assay for small molecule disruptors of the mitochondrial membrane potential - cell viability (AID 720634; calls by dose curve;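 note: human HepG2 liver cancer cells; series mostly up to about 83 µM; nearly all actives have a fitted effect of over 20% in size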). The gist of the method: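 Human hepatoma HepG2 cells were treated for 1 hr with test chemicals, then given m-MPI dye and CellTiter-Glo. Cell viability reflects luminescence proportional to cellular ATP.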
Assay [6] is described as follows: qHTS assay for small molecule disruptors of the mitochondrial membrane potential (AID 720635). Note: potency is the fitted concentration of half-maximal effect. The gist of the method:
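HepG2 cells exposed to compound 1 hr at 37C, then Mito-MPS dye 30 min. Ratio read of aggregate (540/590 nm) versus monomer (490/535 nm) fluorescence.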

A short description of assay [7]: qHTS assay to test for compound auto fluorescence at 590 nm (red) in HepG2 cells (AID 720674). A digest of the protocol:
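HepG2 cells, 2,000 per well in MEM with 10% FBS, attached overnight at 37 C, then got 23 nL compound or DMSO. After 1 hr at 37 C, 5% CO2, red fluorescence was read at 540/590 nm against Rose Bengal sodium as reference.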

The nature of assay [8]: qHTS assay to test for compound auto fluorescence at 535 nm (green) in HepG2 cells (AID 720675).
The nature of assay [9]: qHTS assay to test for compound auto fluorescence at 460 nm (blue) in HEK293 cells (AID 720678). A digest of the protocol:
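HEK293 cells (2,000 per well, medium with 10% dialyzed FBS) attached for 4-5 hr at 37C, then received compound and stood overnight at 37C, 5% CO2. Blue fluorescence was read at Ex/Em 405/460 nm and expressed relative to triamterene.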

The nature of assay [10]: qHTS assay to test for compound auto fluorescence at 590 nm (red) in HEK293 cells (AID 720679). A digest of the protocol:
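HEK293 cells (2,000/well, medium with 10% dialyzed FBS) attached for 4-5 hr at 37C, received 23 nL compound and were incubated overnight at 37C, 5% CO2. Red fluorescence was then read at 540/590nm Ex/Em, referenced to Rose Bengal sodium.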

Assay [11] can be described thus: qHTS assay to test for compound auto fluorescence at 535 nm (green) in HEK293 cells (AID 720680).
A short description of assay [12]: qHTS assay to test for compound auto fluorescence at 460 nm (blue) in HEK293 cell free culture (AID 720681). The gist of the method:
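Compounds were added to cell-free DMEM with 10% FBS and fluorescence read directly. The blue channel used 405 nm excitation and 460 nm emission, with triamterene as the reference fluorophore.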

A short description of assay [13]: qHTS assay to test for compound auto fluorescence at 535 nm (green) in HEK293 cell free culture (AID 720682). A digest of the protocol:
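Green-channel intensity (Ex/Em 485/535 nm) was recorded from compound-treated wells containing only DMEM with 10% FBS. Fluorescein provided the equivalency standard.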

Assay [14] can be described thus: qHTS assay to test for compound auto fluorescence at 590 nm (red) in HEK293 cell free culture (AID 720683). The gist of the method:
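Cell-free wells of DMEM with 10% FBS received compound, and intrinsic fluorescence was read at excitation/emission 540/590 nm. Values expressed as equivalence to Rose Bengal sodium.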

Assay [15] is described as follows: qHTS assay to test for compound auto fluorescence at 590 nm (red) in HepG2 cell free culture (AID 720684). The gist of the method: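 Compound was pinned into wells holding MEM with 10% FBS and no cells, and red fluorescence was read at Ex/Em 540/590 nm. Signal is expressed as auto fluorescence equivalency relative to Rose Bengal sodium.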
The nature of assay [16]: qHTS assay to test for compound auto fluorescence at 460 nm (blue) in HepG2 cell free culture (AID 720685). A digest of the protocol:
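Compound (23 nL) or DMSO pinned into cell-free MEM with 10% FBS; blue fluorescence read at 405/460 nm excitation/emission, expressed as auto-fluorescence equivalency to triamterene.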

Assay [17] in a line: qHTS assay to test for compound auto fluorescence at 535 nm (green) in HepG2 cell free culture (AID 720686).
A short description of assay [18]: qHTS assay to test for compound auto fluorescence at 460 nm (blue) in HepG2 cells (AID 720687). The gist of the method:
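HepG2 cells in MEM with 10% FBS, attached overnight at 37 C, were exposed to compound or DMSO for 1 hr at 37 C, 5% CO2. Blue fluorescence was read at 405/460 nm, with triamterene as reference fluorophore.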

In assay [19] the target is Glucocorticoid receptor (Homo sapiens) (UniProt P04150). Briefly: qHTS assay to identify small molecule agonists of the glucocorticoid receptor (GR) signaling pathway (AID 720691; active = well fitted activation curve with a large enough effect in the signal ratio in the repeat runs, not every such curve was filed as active; the % refers to the signal ratio). A digest of the protocol: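 Beta-lactamase reporter activity, read as fluorescence intensity, was measured in GR-bla HeLa cells exposed to compounds for 18 h at 37 C and then loaded with LiveBLAzer B/G FRET substrate for 2 h at room temperature.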

The target is the same in assay [20]. Put plainly: qHTS assay to identify small molecule antagonists of the glucocorticoid receptor (GR) signaling pathway (AID 720692; active = well fitted inhibition curve with a large enough effect in the signal ratio in the repeat runs, not every such curve was filed as active; the % refers to the signal ratio). The gist of the method: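 Fluorescence from cleaved LiveBLAzer B/G FRET substrate reports GRE-driven beta-lactamase in HeLa cells; compounds are tested against 5 nM dexamethasone (final) over 18 h at 37 C, substrate incubation 2 h at room temperature.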

Each structure is given as a SMILES string. “And” between values parts separate entries of the source, which are not always exact repeats. Equal values may be shown once. Inconclusive results are not listed. Some compounds were tested as several samples or in several runs, with calls that do not always agree. The source made the active and inactive calls. Unless noted, calls come from the whole dose curve; as a rule, active = well fitted curve in the direction sought with a large enough effect in the repeat runs; inconclusive = weak or mixed curves; inactive = no such curve, though single readings can be large; an effect the other way counts as inactive or inconclusive.

Glucocorticoid receptor (Homo sapiens), sequence (P04150 whole entry, looked up): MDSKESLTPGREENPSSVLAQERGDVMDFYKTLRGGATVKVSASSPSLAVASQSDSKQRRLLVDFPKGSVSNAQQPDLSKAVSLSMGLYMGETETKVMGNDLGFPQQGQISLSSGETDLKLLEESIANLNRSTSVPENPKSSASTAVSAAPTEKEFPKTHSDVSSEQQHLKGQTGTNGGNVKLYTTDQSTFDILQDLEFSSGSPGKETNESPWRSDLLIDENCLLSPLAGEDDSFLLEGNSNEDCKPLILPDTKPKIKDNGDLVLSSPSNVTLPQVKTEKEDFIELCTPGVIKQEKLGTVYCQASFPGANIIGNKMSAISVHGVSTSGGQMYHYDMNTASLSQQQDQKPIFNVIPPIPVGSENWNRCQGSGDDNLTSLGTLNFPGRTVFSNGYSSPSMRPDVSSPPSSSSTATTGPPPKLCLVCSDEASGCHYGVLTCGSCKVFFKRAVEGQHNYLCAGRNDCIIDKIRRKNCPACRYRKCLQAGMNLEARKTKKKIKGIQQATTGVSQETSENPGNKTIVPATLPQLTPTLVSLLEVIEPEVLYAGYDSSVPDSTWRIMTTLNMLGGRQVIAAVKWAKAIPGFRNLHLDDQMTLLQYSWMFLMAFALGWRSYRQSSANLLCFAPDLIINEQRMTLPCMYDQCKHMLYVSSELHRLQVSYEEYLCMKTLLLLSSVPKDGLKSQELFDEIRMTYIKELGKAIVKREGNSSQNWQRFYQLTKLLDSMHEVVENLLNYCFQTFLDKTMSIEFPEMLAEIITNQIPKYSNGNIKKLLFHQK

As to `CC(C)(C)OOC(=O)c1ccccc1`, the compound was classed as inactive in assay [1], in assay [2], in assay [3], in assay [4], in assay [7] and in assay [8]. Further, the compound was called inactive in assay [9], in [10], in assay [11], in assay [12], in [13] and in [14]. Besides, the call in [15], in [16], in [17], in assay [18] and in assay [19] was inactive. Besides, the Potency result in assay [5] and in [6] was “inactive” each time.
Regarding `Cc1ccccc1O`, the call in assay [1], in [2], in assay [3], in assay [4], in assay [7] and in assay [8] was inactive. Moreover, the outcome in assay [9], in assay [10], in [11], in assay [12], in assay [13] and in assay [14] was inactive. The call in assay [15], in assay [16], in assay [17], in [18] and in [19] was inactive. In addition, the Potency entry in [5], in assay [6] and in assay [20] was “inactive” throughout.
`O=NN1CCCCCCC1`: the call in [1], in assay [2], in [3], in assay [4], in assay [7] and in assay [9] was inactive. Moreover, the result in [10], in assay [11], in assay [12], in assay [14], in assay [15] and in [16] was inactive. The compound was called inactive in assay [17], in assay [18] and in assay [19]. The Potency result in assay [5], in assay [6] and in assay [20] was “inactive” each time.
Consider `Nc1ccccc1C(=O)O`, for which the call in assay [1], in assay [2], in assay [3], in assay [4], in assay [7] and in assay [8] was inactive. For the same compound, the compound was classed as inactive in assay [9], in [10], in assay [11], in [12], in assay [13] and in [14]. Moreover, the outcome in assay [15], in [16], in [17] and in [18] was inactive. Moreover, the Potency entry in assay [5] was “inactive”.
Consider `c1cc2c3c(cccc3c1)CC2`, for which the outcome in assay [1], in [2], in assay [3], in assay [4], in [7] and in assay [9] was inactive. In addition, the outcome in assay [10], in [11], in [12], in assay [13], in assay [14] and in assay [15] was inactive. The compound was classed as inactive in [16], in [17], in assay [18] and in assay [19]. In addition, the Potency result in assay [5] and in assay [6] was “inactive” in each case.
For `CC(C)N1C(=O)c2ccccc2NS1(=O)=O`, the result in assay [1], in assay [2], in assay [3], in [4], in assay [7] and in [9] was inactive. The outcome in [10], in assay [11], in assay [12], in assay [14], in assay [15] and in assay [16] was inactive. Also, the outcome in assay [17], in [18] and in assay [19] was inactive. For the same compound, the Potency entry in assay [5] was “inactive”. Moreover, the Potency entry in assay [6] is “inactive and 48.6 µM (active)”.
Regarding `CCC12COCN1COC2`, the call in assay [1], in [2], in assay [3], in assay [4], in [7] and in assay [8] was inactive. The compound was called inactive in assay [9], in assay [10], in assay [11], in assay [12], in assay [13] and in assay [14]. For the same compound, the outcome in [15], in assay [16], in assay [17] and in [18] was inactive. In addition, the Potency entry in assay [5] is “inactive”.
Regarding `CC(C)OC(=O)Nc1ccccc1`, the result in assay [1], in assay [2], in assay [3], in [4], in assay [7] and in assay [8] was inactive. Besides, the compound was called inactive in assay [9], in assay [10], in assay [11], in assay [12], in assay [14] and in [15]. Further, the compound was called inactive in assay [16], in [17] and in assay [18]. For the same compound, the Potency entry in assay [5] and in [6] was “inactive” in each case.
Take `O=c1n(Cl)c(=O)n(Cl)c(=O)n1Cl`: the outcome in assay [1], in [2], in assay [3], in [4], in assay [7] and in [8] was inactive. Moreover, the outcome in assay [9], in assay [10], in assay [11], in [12], in [14] and in assay [15] was inactive. Further, the result in assay [16], in assay [17], in [18] and in assay [19] was inactive. For the same compound, the Potency result in [5], in assay [6] and in [20] was “inactive” in each case.
